37 compounds from PubChem BioAssay (NCATS) can be followed below.

Records with an inconclusive call do not appear. A call without a number means that no potency is given here. The source made the active and inactive calls. Calls come from the whole dose curve; as a rule, active = well fitted curve in the direction sought with a large enough effect; inconclusive = small, poorly fitted or top-dose-only effect, or another doubt; inactive = no such curve, though single readings can be large; an effect the other way counts as inactive or inconclusive.

DNA repair nuclease/redox regulator APEX1 (Homo sapiens), sequence (P27695 whole entry, looked up): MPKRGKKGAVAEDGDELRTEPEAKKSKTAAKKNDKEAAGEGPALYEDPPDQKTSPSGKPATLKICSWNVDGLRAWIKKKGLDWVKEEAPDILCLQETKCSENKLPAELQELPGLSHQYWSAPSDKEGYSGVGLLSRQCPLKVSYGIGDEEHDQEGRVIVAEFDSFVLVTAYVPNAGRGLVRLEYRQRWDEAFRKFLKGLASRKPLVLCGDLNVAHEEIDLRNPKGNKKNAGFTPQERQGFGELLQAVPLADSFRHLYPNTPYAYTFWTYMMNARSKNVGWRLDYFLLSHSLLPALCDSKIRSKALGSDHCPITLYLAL

The first assay has as its target DNA repair nuclease/redox regulator APEX1 (Homo sapiens) (UniProt P27695). The assay is described as follows: qHTS Validation Assay for Inhibitors of the Human Apurinic/apyrimidinic Endonuclease 1 (APE1) (AID 1705; note: potency is the fitted concentration of half-maximal effect). Conditions: purified APE1 endonuclease activity, fluorescence, titration; series mostly up to 57.1 µM. Summed up:
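Activity read as rising fluorescence (598 nm emission, 525 nm excitation) from incision of a TAMRA/BHQ-2 duplex carrying a THF abasic site (50 nM). Compound and enzyme sat 15 min at RT before substrate start; signal change between first and third 60-s reads.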
A general note: qHTS replaces the single test concentration by a dilution series.
In the case of `O=C(O)/C(=C/c1c(C(=O)O)[nH]c2cc(Cl)cc(Cl)c12)c1ccccc1`, the Potency result was “inactive”.

On to `CC1=C(/C=C/C(C)=C/C=C/C(C)=C\C(=O)O)C(C)(C)CCC1`, for which the Potency result is “inactive”.

On to `O=C(O)CCC(=O)N1CCCC1C(=O)O` (stereo not drawn), for which the Potency entry was “inactive”.

With `N=C(N)c1ccccc1`, the Potency entry is “inactive”.

For `N=S(=O)(O)Cc1noc2ccccc12`, the Potency entry was “inactive”.

Take `O=[N+]([O-])c1cccc2cn[nH]c12`: the Potency result was “inactive”.

For the compound `C[C@@H](NCCc1ccc(O)cc1)[C@@H](O)c1ccc(O)cc1`, the Potency result was “inactive”.

Regarding `CC[N+](CC)(CC)CC(=O)Nc1c(C)cccc1C`, the Potency result was “inactive”.

Regarding `O=C(O)c1cc2cc(F)ccc2[nH]1`, the Potency entry is “inactive”.

Take `CNc1cc(NS(=O)(=O)c2ccc(N)cc2)nc(NC)n1`: the Potency entry is “inactive”.

Consider `CN1C2CCC1CC(OC(c1ccccc1)c1ccccc1)C2` (stereo not drawn), for which the Potency result is “inactive”.

With `CN1CCN(c2nc3cc(C(F)(F)F)ccc3n3cccc23)CC1`, the Potency result was “inactive”.

Consider `CCSC(=N)N`, for which the Potency result was “inactive”.

`Nc1ccc(-c2nc3ccc(-c4nc5ccc(N)cc5[nH]4)cc3[nH]2)cc1`: the Potency is 28.2 µM (active).

Regarding `O=C(O)c1cccnc1C(=O)O`, the Potency result is “inactive”.

Regarding `c1ccc(CN2CCC3(CCCc4ccccc43)CC2)cc1`, the Potency entry was “inactive”.

As for `Oc1cc2c(cc1O)C(c1ccccc1)CNCC2` (stereo not drawn), the Potency result was “inactive”.

On to `CCCC[C@@]1(C2CCCC2)Cc2cc(OCC(=O)O)c(Cl)c(Cl)c2C1=O`, for which the Potency result is “inactive”.

In the case of `NS(=O)(=O)c1cccc2c1c([N+](=O)[O-])cc1nc(O)c(O)nc12`, the Potency result is “inactive”.

For `Cc1nc(N=Nc2ccc(C(=O)O)cc2)c(COP(=O)(O)O)c(C=O)c1O`, the Potency result is “inactive”.

Take `CCCCCCC/C=C\CCCCCCCCC(=O)O`: the Potency is 35.5 µM (active).

Consider `NCCCCN=C(N)N`, for which the Potency entry was “inactive”.

With `Cc1cc2c(cc1Cl)N(C(=O)Nc1ccnc3ccccc13)CC2`, the Potency entry is “inactive”.

For the compound `CC(=O)NNC(=O)N1Cc2ccccc2Oc2ccc(Cl)cc21`, the Potency result is “inactive”.

As to `CC1CCN(CC[C@H]2CCCN2S(=O)(=O)c2cccc(O)c2)CC1`, the Potency entry is “inactive”.

Regarding `CCCCCCCCCCCCCCC[C@H](O)[C@H](N)CO`, the Potency entry is “inactive”.

For `Cn1c(=O)[nH]c2ncn(C)c2c1=O`, the Potency entry was “inactive”.

Take `CCC(=O)N1CCN(C(=O)c2ccccc2)CC1`: the Potency result was “inactive”.

Consider `O=c1[nH]ccc2c(O)cccc12`, for which the Potency entry is “inactive”.

As for `O=c1onc2n1-c1cc(Br)ccc1OC2`, the Potency entry is “inactive”.

On to `COc1cc(/C=C(\C#N)C(=O)c2ccc(O)c(O)c2)cc(I)c1O`, for which the Potency is 2.24 µM (active).

For the compound `O=C(O)C1=CCCN(CCON=C(c2ccccc2)c2ccccc2)C1`, the Potency entry is “inactive”.

Tested on in a further assay: not listed separately
Put plainly: Counterscreen for APE1 Inhibitors: Fluorescent Dye Displacement Validation Assay (AID 1707). The conditions noted are these: fluorescent dye displacement from DNA; series mostly up to 57.1 µM. In short, it runs like this: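 Thiazole Orange (250 nM) bound to 50 nM TAMRA-labelled dsDNA with tetrahydrofuran abasic site; displacement by DNA-binding compounds lowers fluorescence. Buffer 50 mM Tris-HCl pH 7.5, 50 mM NaCl, 2 mM MgCl2, 0.01% Tween-20; endpoint read at 480/540 nm.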
(In general: A counterscreen serves to expose hits that act by an unwanted route or on another target.)
Consider `O=C(O)/C(=C/c1c(C(=O)O)[nH]c2cc(Cl)cc(Cl)c12)c1ccccc1`, for which the Potency result was “inactive”.

Take `CC1=C(/C=C/C(C)=C/C=C/C(C)=C\C(=O)O)C(C)(C)CCC1`: the Potency result was “inactive”.

Turning to `N=C(N)c1ccccc1`, the Potency entry was “inactive”.

With `Cc1nc(N=Nc2ccc(S(=O)(=O)O)cc2S(=O)(=O)O)c(COP(=O)(O)O)c(C=O)c1O`, the Potency result was “inactive”.

On to `N=S(=O)(O)Cc1noc2ccccc12`, for which the Potency entry is “inactive”.

Turning to `O=[N+]([O-])c1cccc2cn[nH]c12`, the Potency entry is “inactive”.

On to `CC[N+](CC)(CC)CC(=O)Nc1c(C)cccc1C`, for which the Potency result was “inactive”.

Take `O=C(O)C1=CCCNC1`: the Potency entry was “inactive”.

As to `CNc1cc(NS(=O)(=O)c2ccc(N)cc2)nc(NC)n1`, the Potency entry was “inactive”.

In the case of `NC/C=C\C(=O)O`, the Potency entry is “inactive”.

As to `CN1CCN(c2nc3cc(C(F)(F)F)ccc3n3cccc23)CC1`, the Potency result is “inactive”.

Consider `CCSC(=N)N`, for which the Potency result is “inactive”.

On to `c1ccc(CN2CCC3(CCCc4ccccc43)CC2)cc1`, for which the Potency entry is “inactive”.

For the compound `CCCC[C@@]1(C2CCCC2)Cc2cc(OCC(=O)O)c(Cl)c(Cl)c2C1=O`, the Potency entry is “inactive”.

With `Cc1nc(N=Nc2ccc(C(=O)O)cc2)c(COP(=O)(O)O)c(C=O)c1O`, the Potency result is “inactive”.

For `N[C@@H](CCC(=O)N[C@H](CSN=O)C(=O)NCC(=O)O)C(=O)O`, the Potency entry is “inactive”.

Consider `NCCCCN=C(N)N`, for which the Potency result was “inactive”.

As for `Cc1cc2c(cc1Cl)N(C(=O)Nc1ccnc3ccccc13)CC2`, the Potency entry was “inactive”.

As to `CC(=O)NNC(=O)N1Cc2ccccc2Oc2ccc(Cl)cc21`, the Potency result is “inactive”.

With `CC1CCN(CC[C@H]2CCCN2S(=O)(=O)c2cccc(O)c2)CC1`, the Potency result was “inactive”.

For `Cn1c(=O)[nH]c2ncn(C)c2c1=O`, the Potency result was “inactive”.

Take `CCC(=O)N1CCN(C(=O)c2ccccc2)CC1`: the Potency entry was “inactive”.

As to `O=c1onc2n1-c1cc(Br)ccc1OC2`, the Potency result is “inactive”.

Regarding `CSC(=N)N`, the Potency result is “inactive”.

For another assay, the target named is Endonuclease 4 (Escherichia coli (strain K12)) (UniProt P0A6C1). The assay is described as follows: Counterscreen for APE1 Inhibitors: qHTS Validation Assay for Inhibitors of Endonuclease IV (AID 1708). Note: potency is the fitted concentration of half-maximal effect. Conditions: E. coli endonuclease IV, DNA cleavage fluorescence; series mostly up to 57.1 µM. In short, it runs like this: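 Cleavage of a quenched abasic-site DNA duplex (50 nM, 5'-TAMRA, 3'-BHQ-2) by 2 nM enzyme is followed as fluorescence increase. Compounds are preincubated with enzyme 15 min at room temperature before substrate addition.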
Regarding `O=C(O)CCC(=O)N1CCCC1C(=O)O` (stereo not drawn), the Potency entry was “inactive”.

Consider `Cc1nc(N=Nc2ccc(S(=O)(=O)O)cc2S(=O)(=O)O)c(COP(=O)(O)O)c(C=O)c1O`, for which the Potency result was “inactive”.

`C[C@@H](NCCc1ccc(O)cc1)[C@@H](O)c1ccc(O)cc1`: the Potency entry was “inactive”.

On to `O=C(O)c1cc2cc(F)ccc2[nH]1`, for which the Potency entry was “inactive”.

As for `O=C(O)C1=CCCNC1`, the Potency entry is “inactive”.

For the compound `CN1C2CCC1CC(OC(c1ccccc1)c1ccccc1)C2` (stereo not drawn), the Potency result was “inactive”.

`NC/C=C\C(=O)O`: the Potency result is “inactive”.

For the compound `Nc1ccc(-c2nc3ccc(-c4nc5ccc(N)cc5[nH]4)cc3[nH]2)cc1`, the Potency was 22.4 µM (active).

As to `O=C(O)c1cccnc1C(=O)O`, the Potency entry was “inactive”.

Take `Oc1cc2c(cc1O)C(c1ccccc1)CNCC2` (stereo not drawn): the Potency entry was “inactive”.

Turning to `NS(=O)(=O)c1cccc2c1c([N+](=O)[O-])cc1nc(O)c(O)nc12`, the Potency result is “inactive”.

As for `N[C@@H](CCC(=O)N[C@H](CSN=O)C(=O)NCC(=O)O)C(=O)O`, the Potency entry was “inactive”.

On to `CCCCCCCCCCCCCCC[C@H](O)[C@H](N)CO`, for which the Potency is 31.6 µM (active).

`O=c1[nH]ccc2c(O)cccc12`: the Potency entry is “inactive”.

Consider `CSC(=N)N`, for which the Potency result was “inactive”.

As for `COc1cc(/C=C(\C#N)C(=O)c2ccc(O)c(O)c2)cc(I)c1O`, the Potency result is “inactive”.

For `O=C(O)C1=CCCN(CCON=C(c2ccccc2)c2ccccc2)C1`, the Potency result was “inactive”.
